Results on 45 molecules are retold here after the supplement of paper PMC4723716.

The test system of the experiment is Plasmodium falciparum NF54 stage V gametocytes. The experiment is described as follows: viability index relative to DMSO control (fraction); higher = less gametocyte killing. The settings on record: 2.5 µM, incubation time: 72 h. The gist of the method: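 P. falciparum NF54 stage V gametocytes (serum-free medium, 0.75% gametocytemia, 1.25% hematocrit) were exposed to compound at 2.5 µM for 72 hr at 37°C under low oxygen, then stained with MitoTracker Red CMXRos and saponin for one to two hours. Red particles of 20–70 µm2 in one field per well were counted, and the viability index is that count scaled to the plate mean of solvent-only wells.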

[1] abbreviates: library set: Broad Institute DOS.
Where [2] appears, read: library set: Broad Institute Blood Stage.

The structures appear in SMILES notation. ± gives the uncertainty stated by the source. Over roughly 9,900 compounds, “viability index relative to DMSO control” has its median near 1; the lowest 2% begin near 0.85. What follows is part of a selection rich in the lowest values, with near analogues and random picks from the rest.

As to `CN1C[C@H]2[C@@H](c3ccccc31)[C@H](CO)N2Cc1ccccc1Cl`, the viability index under setting [1] is 1.03 ± 0.064. The same measure, in the same setting: to `O=C(Cc1cccnc1)N1CC(=O)N2[C@H](CO)[C@@H](c3ccc(C4=CCCCC4)cc3)[C@H]2C1` belongs 0.9507 ± 0.0051; to `C[C@@H]1CN([C@H](C)CO)C(=O)c2ccccc2-c2ccccc2CO[C@@H]1CN(C)Cc1cccc(C(=O)O)c1`, 0.958 ± 0.11. Same read-out and setting: as for `COCC(=O)N1[C@H](CO)[C@@H](c2ccccc2)C12CN(Cc1cc(F)ccc1F)C2`, the figure is 1.07 ± 0.023; as for `COCC(=O)N1CC(=O)N2[C@H](CO)[C@@H](c3ccc(-c4ccccc4F)cc3)[C@@H]2C1`, 1.07 ± 0.083. Still for that read-out and setting: to `CCc1cnc(N2[C@H](C#N)[C@H](c3ccc(C#Cc4ccccc4F)cc3)[C@H]2CO)s1` belongs 0.8872 ± 0.0045; to `O=C(C1CCC1)N1CC(=O)N2[C@H](C1)[C@H](c1ccc(Br)cc1)[C@@H]2CO`, 1.02 ± 0.0049; to `C[C@@H]1CN([C@@H](C)CO)C(=O)c2ccccc2-c2ccccc2CO[C@@H]1CN(C)Cc1cccc(C(=O)O)c1`, 0.974 ± 0.098. `O=C(c1cnccn1)N1CC(=O)N2[C@@H](CO)[C@@H](c3ccc(-c4cccc(F)c4)cc3)[C@@H]2C1` registered a viability index under setting [1] of 1.02 ± 0.058. On the same count and under the same terms, to `Cc1noc(C)c1NC(=O)N1C[C@@H](O)COC[C@@H]2O[C@H](CC(=O)N3CCc4ccccc4C3)CC[C@H]21` belongs 1.08 ± 0.11; to `C[C@H]1CN([C@@H](C)CO)C(=O)c2ccccc2-c2ccccc2CO[C@@H]1CN(C)Cc1ccccc1C(F)(F)F`, 0.843 ± 0.028; to `C[C@H](CO)N1C[C@H](C)[C@H](CN(C)Cc2cccc3c2OCCCO3)OCc2ccccc2-c2ccccc2C1=O`, 1.04 ± 0.039. The same measure, in the same setting: to `C[C@@H]1CN([C@@H](C)CO)C(=O)c2ccccc2-c2ccccc2CO[C@H]1CN(C)Cc1cccc(C(=O)O)c1` belongs 0.987 ± 0.016; to `C[C@H]1CN([C@@H](C)CO)C(=O)c2ccccc2-c2ccccc2CO[C@H]1CN(C)Cc1ccccc1C(F)(F)F`, 0.726 ± 0.14; to `CO[C@H]1CC[C@@H]2CCOc3c(C#N)cccc3C(=O)N(C)C[C@H](OC)[C@@H](C)C(=O)N(C)C[C@@H]1O2`, 1.01 ± 0.033. Same read-out and setting: to `O=C(c1ccccc1)N1CC(=O)N2[C@H](C1)[C@@H](c1ccc(-c3ccccc3)cc1)[C@@H]2CO` belongs 0.829 ± 0.051. Take `O=C(c1cnccn1)N1CC(=O)N2[C@H](C1)[C@@H](c1ccc(-c3cccc(F)c3)cc1)[C@@H]2CO`: the viability index under setting [1] is 1.02 ± 0.012. The same measure, in the same setting: as for `O=C(O)[C@H]1[C@H](CO)[C@H]2Cn3c(ccc(C4=CCCCC4)c3=O)[C@H]2N1Cc1ccc2c(c1)OCO2`, the figure is 1.01 ± 0.026; as for `C[C@@H]1CN([C@H](C)CO)C(=O)c2ccccc2-c2ccccc2CO[C@@H]1CN(C)Cc1ccccc1C(F)(F)F`, 0.806 ± 0.11. Turning to `O=C(c1ccccc1)N1CC(=O)N2[C@H](CO)[C@H](c3ccc(-c4ccccc4)cc3)[C@@H]2C1`, the viability index under setting [1] is 1.02 ± 0.066. Same read-out and setting: to `O=C(NCc1ccccc1)[C@H]1[C@H](CO)[C@H]2Cn3c(cccc3=O)[C@@H]1N2C(=O)Cc1ccccn1` belongs 1.01 ± 0.015; to `O=C(c1cnccn1)N1CC(=O)N2[C@@H](CO)[C@H](c3ccc(-c4cccc(F)c4)cc3)[C@@H]2C1`, 1 ± 0.049. On the same count and under the same terms, as for `C[C@H](CO)N1C[C@H](C)[C@H](CN(C)Cc2ccccc2C(F)(F)F)OCc2ccccc2-c2ccccc2C1=O`, the figure is 1 ± 0.015; as for `C[C@@H]1CN([C@@H](C)CO)C(=O)c2ccccc2-c2ccccc2CO[C@H]1CN(C)Cc1ccccc1C(F)(F)F`, 0.883 ± 0.044; as for `O=C(Cc1cccnc1)N1CC(=O)N2[C@H](C1)[C@@H](c1ccc(/C=C/c3ccccc3)cc1)[C@@H]2CO`, 1 ± 0.029. The same measure, in the same setting: to `C[C@@H]1CN([C@@H](C)CO)C(=O)c2ccccc2-c2ccccc2CO[C@@H]1CN(C)Cc1cccc2c1OCCCO2` belongs 1 ± 0.11; to `C[C@H]1CN([C@@H](C)CO)C(=O)c2ccccc2-c2ccccc2CO[C@H]1CN(C)Cc1cccc2c1OCCCO2`, 0.825 ± 0.16; to `C[C@H](CO)N1C[C@H](C)[C@@H](CN(C)Cc2cccc3c2OCCCO3)OCc2ccccc2-c2ccccc2C1=O`, 1.06 ± 0.093.

Regarding `CC(C)(C)[S@@](=O)N1Cc2cc(C(=O)NC3CCC3)nc(-c3cccc(Br)c3)c2[C@H]1CCO`, under setting [1], the viability index came out at 0.994 ± 0.058.

`COc1ccc(S(=O)(=O)N(C)C[C@@H]2Oc3c(NC(=O)c4nc5ccccc5s4)cccc3C(=O)N([C@H](C)CO)C[C@@H]2C)cc1` came in with a viability index under setting [1] of 0.951 ± 0.047.

Molecule `O=C(NCC[C@H]1CC[C@@H](NC(=O)c2ccncc2)[C@H](CO)O1)Nc1ccc(Cl)cc1` gave a viability index under setting [1] of 1.17 ± 0.023.

As for `CCCN(C)C[C@H]1OCc2ccccc2-c2ccccc2C(=O)N([C@@H](C)CO)C[C@H]1C`, the viability index under setting [1] turned out to be 0.89 ± 0.011. On the same count and under the same terms, as for `CS(=O)(=O)N1CC(=O)N2[C@@H](CO)[C@H](c3ccc(Br)cc3)[C@@H]2C1`, the figure is 1.05 ± 0.057.

Consider `C[C@@H]1CN([C@H](C)CO)C(=O)Cc2cc(NC(=O)CCN3CCOCC3)ccc2O[C@@H]1CN(C)Cc1ccc(C(=O)O)cc1`, for which, under setting [1], the viability index was determined as 1 ± 0.17.

Under setting [1], `C[C@@H]1CN([C@H](C)CO)C(=O)c2ccccc2-c2ccccc2CO[C@@H]1CN(C)Cc1cccc2c1OCCCO2` yielded a viability index of 0.941 ± 0.019.

`C[C@@H]1CN([C@@H](C)CO)C(=O)c2ccccc2-c2ccccc2CO[C@@H]1CN(C)Cc1ccccc1C(F)(F)F` had a viability index under setting [1] of 0.8276 ± 0.0015. Under setting [2], `O=C(c1cccc(F)c1)N1CC(=O)N2[C@H](CO)[C@H](c3ccc(-c4cccnc4)cc3)[C@H]2C1` showed a viability index of 0.771 ± 0.058. Under setting [1], `C[C@H](CO)N1C[C@H](C)[C@H](CN(C)C(=O)Nc2ccc3c(c2)OCO3)Oc2c(NC(=O)c3nc4ccccc4s3)cccc2C1=O` showed a viability index of 0.987 ± 0.021. In turn, `O=C(c1ccc(F)cc1)N1CC(=O)N2[C@H](C1)[C@@H](c1ccc(-c3cccnc3)cc1)[C@@H]2CO` returned a viability index under setting [2] of 0.733 ± 0.11. Take `O=C(c1cccnc1)N1CC(=O)N2[C@H](CO)[C@H](c3ccc(-c4ccccc4F)cc3)[C@H]2C1`: under setting [1], the viability index is 1.04 ± 0.041. Same read-out and setting: to `O=C(c1cnccn1)N1CC(=O)N2[C@H](CO)[C@@H](c3ccc(-c4cccc(F)c4)cc3)[C@@H]2C1` belongs 0.99 ± 0.047. Take `O=C(c1ccncc1)N1CC(=O)N2[C@H](C1)[C@@H](c1ccc(-c3cccnc3)cc1)[C@@H]2CO`: under setting [2], the viability index came to 0.891 ± 0.059. Same read-out and setting: as for `O=C(c1cccc(F)c1)N1CC(=O)N2[C@H](C1)[C@@H](c1ccc(-c3cccnc3)cc1)[C@@H]2CO`, the figure is 0.817 ± 0.042.

In turn, `CCCC#Cc1ccc2c(c1)[C@@H]1[C@@H](CCN1S(=O)(=O)c1cccc(F)c1)[C@@H](CO)N2C` had a viability index under setting [1] of 1.12 ± 0.051.

Consider `O=C(c1ccccc1)N1CC(=O)N2[C@H](CO)[C@@H](c3ccc(-c4ccccc4)cc3)[C@H]2C1`, for which the viability index under setting [1] was determined as 1.018 ± 0.0095.
